According to the supplement of paper PMC9477273:

Test system: DRIVER-selected RNA biosensor (aptazyme) pool
Experiment: maximum fold change of ribozyme cleavage across biosensor pool versus no-compound control; higher = stronger biosensor response (ligand inhibits cleavage)
Conditions: 10 µM
Method in brief: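 Values are the maximum fold change of cleavage over all biosensors in a CleaveSeq assay, defined as the cleaved:uncleaved read-fraction ratio against a no-compound condition after correction with reference sequences. The 1,730 array-resynthesized ribozyme biosensors were T7-transcribed for 15–30 min at 37°C with 9 mM rNTPs and a single compound at 10 µM final, then reverse-transcribed at 50°C. Read counts came from Illumina sequencing of PCR-barcoded cleaved and uncleaved products.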

Question: With `Cn1c(-c2ccc3c(c2)OCO3)cnc1NCc1cc(Br)ccc1F` as the molecule, how does the maximum fold change read?
Answer: Its maximum fold change is 3.3.

Question: With `CC(=O)N1N=C(c2c(-c3ccccc3)c3cc(Cl)ccc3[nH]c2=O)CC1c1ccco1` (stereo not given) as the molecule, how does the maximum fold change read?
Answer: The maximum fold change was 6.87.

Question: Which maximum fold change does the source give for `CN1C(=O)c2ccccc2C(C(=O)O)C1c1c[nH]c2ccccc12` (stereo not given) here?
Answer: Its maximum fold change is 2.39.

Question: `COC(=O)/C(C#N)=C/c1c(Oc2ccccc2Cl)nc2ccccn2c1=O` was tested. Which maximum fold change did it give?
Answer: Its maximum fold change is 3.58.

Question: Which maximum fold change does the source give for `Cn1c(=O)[nH]c(=O)c2c1nc(NCCCn1ccnc1)n2CCCc1ccccc1` here?
Answer: The maximum fold change was 1.96.

Question: Which maximum fold change does the source give for `C=Cc1ccc(Cn2c(C(=O)O)c(CNCc3ccco3)c3ccc(C)cc32)cc1` here?
Answer: Its maximum fold change is 2.45.

Question: Which maximum fold change does the source give for `COc1ccc(OC)c(/C=C2/N=C(c3cccc(Cl)c3Cl)OC2=O)c1` here?
Answer: Its maximum fold change is 4.84.

Question: Which maximum fold change does the source give for `COc1ccc(-c2cc3c(=O)n(CC(=O)NCc4ccccn4)ncn3n2)cc1` here?
Answer: The maximum fold change was 3.51.

Question: Which maximum fold change does the source give for `CNc1cnn(C23CC4CC(CC(CC(=O)O)(C4)C2)C3)c(=O)c1Cl` here?
Answer: Its maximum fold change is 4.5.

Question: With `COc1ccc(C(=O)/C=C2\Nc3ccc(C(=O)NCc4cccc(OC)c4)cc3NC2=O)cc1` as the molecule, how does the maximum fold change read?
Answer: The maximum fold change was 7.89.

Question: How did the maximum fold change turn out when `N#C/C(=Cc1c(Oc2ccccc2)nc2n(c1=O)cccc2)/c1nc2c(s1)cccc2` was run?
Answer: Its maximum fold change is 21.

Question: For `CC(C)COc1ccc(-c2nn(-c3ccccc3)cc2CO)cc1`, which maximum fold change is on record?
Answer: The maximum fold change was 3.19.

Question: How did the maximum fold change turn out when `CCCCNCc1c(C(=O)O)c(C)n(Cc2cc(C)ccc2C)c1C` was run?
Answer: Its maximum fold change is 2.79.

Question: `N=C1/C(=C\c2ccc(Br)cc2)C(=O)N=C2SC(N3CCOCC3)=NN12` was tested. Which maximum fold change did it give?
Answer: Its maximum fold change is 2.79.

Question: Which maximum fold change does the source give for `CCOc1ccc(CCNC(=O)CCn2c(=O)c3cccn3c3cccnc32)cc1OCC` here?
Answer: Its maximum fold change is 2.67.

Question: With `O=C(CSc1nnc(-c2ccc(Cl)s2)o1)N1CCOCC1` as the molecule, how does the maximum fold change read?
Answer: Its maximum fold change is 3.21.

Question: With `CCOC(=O)c1ccc(-c2sc3nc(N4CCOCC4)c4c(c3c2N)CC(C)(C)OC4)o1` as the molecule, how does the maximum fold change read?
Answer: Its maximum fold change is 2.03.

Question: `O=C(NCc1cccc(Cl)c1)c1cnc2ccccn2c1=O` was tested. Which maximum fold change did it give?
Answer: The maximum fold change was 7.03.

Question: `O=C(Cn1ccc2cc(S(=O)(=O)N3CCCC3)ccc21)NC1CC1` was tested. Which maximum fold change did it give?
Answer: The maximum fold change was 2.36.

Question: With `N#C/C(=Cc1c(Oc2ccc(c(c2)C)Cl)nc2n(c1=O)cccc2)/C(=O)N1CCCCC1` as the molecule, how does the maximum fold change read?
Answer: The maximum fold change was 2.6.

Question: For `Cc1ccc(CNCc2c(C(=O)O)c(C)n(Cc3ccccc3C)c2C)o1`, which maximum fold change is on record?
Answer: Its maximum fold change is 3.25.

Question: For `COc1ccc(cc1)/C=CC(=O)NCC(=O)O`, which maximum fold change is on record?
Answer: Its maximum fold change is 3.29.

Question: Which maximum fold change does the source give for `CCN1CCN(CCCNC(=O)c2ccc3c(c2)NC(=O)/C(=C/C(=O)c2ccc(OC)cc2)N3)CC1` here?
Answer: Its maximum fold change is 8.68.

Question: Which maximum fold change does the source give for `O=C(NCc1ccc2c(c1)OCO2)c1cc(-c2ccc(Cl)cc2)n[nH]1` here?
Answer: Its maximum fold change is 3.13.

Question: `COc1ccc(OC)c(/C=C2/N=C(c3ccc(OC)c(Br)c3)OC2=O)c1` was tested. Which maximum fold change did it give?
Answer: The maximum fold change was 2.65.

Question: `CCOc1ccc(/C=C2\SC(N3CC(C)OC(C)C3)=NC2=O)cc1` (stereo not given) was tested. Which maximum fold change did it give?
Answer: Its maximum fold change is 2.08.

Question: Which maximum fold change does the source give for `CC(NC(=O)C1CCC(CNS(=O)(=O)c2ccccc2)CC1)c1ccccc1` (stereo not given) here?
Answer: The maximum fold change was 2.1.

Question: For `O=C(Cc1cn(Cc2cccc(Cl)c2)c2ccccc12)N1CCCC1`, which maximum fold change is on record?
Answer: The maximum fold change was 3.3.

Question: With `CCOc1ccccc1-n1cc2c(c1-c1cccc(C)c1)c(=O)n(C)c(=O)n2C` as the molecule, how does the maximum fold change read?
Answer: Its maximum fold change is 1.83.

Question: With `CCOC(=O)C1=C(C)NC2=C(C(=O)c3ccccc32)C1c1ccc(C(F)(F)F)cc1` (stereo not given) as the molecule, how does the maximum fold change read?
Answer: Its maximum fold change is 2.29.
